Compounds without any hit were thinned out: in the full panel of roughly 83,000, 20% have a hit.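 Values shown are percent growth following 48 h exposure of cells in 96-well plates to a single concentration of compound; below 10 was considered active.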 Values without a mark were called inactive. The source made the active and inactive calls.

The subject of the assay is HL-60(TB) leukemia. Put plainly: NCI-60 one-dose screen, 48 h (100 = growth as untreated, 0 = no growth, -100 = all killed). Conditions: 10 µM unless noted.
Take `COc1cc(C#N)cc(OC)c1OCCN(CCOc1c(OC)cc(C#N)cc1OC)S(=O)(=O)c1ccc(C)cc1`: the growth was 102%.
As for `O=C(Nc1cc(Cl)ccc1O)c1cccc(Nc2ccnc(C(F)(F)F)c2)c1`, the figure is -18% (active); as for `O=C1C(Br)=C(c2ccccc2)C(=O)C(Br)=C1c1ccccc1`, 78.6%.
Take `Cc1nnc2c3nnc(-c4ccc(Cl)cc4)n3c3ccccc3n12`: the growth is 101%.
The same measure for `Cn1cc(-c2nnc(-c3cn(C)c4ncc(Br)cc34)o2)c2ccccc21`: 99%.
The same measure for `N#Cc1c(N)n(CCNC(=O)c2ccccc2)c2nc3ccccc3nc12`: 34.5%; for `COc1cc(C=Nc2oc(-c3ccccc3)c(-c3ccccc3)c2C#N)cc(CN2CCCCC2)c1O`: 92.5%.
With `CCOC(=O)C(COS(C)(=O)=O)(COS(C)(=O)=O)C(=O)OCC`, the growth was 104%.
The same measure for `Cc1ccccc1C(=O)c1ccccc1C(=O)O`: 106%; for `Nc1c(C(=O)Nc2cccc(Cl)c2)sc2ncc(Cl)cc12`: 88.7%.
As for `N#CCc1cccc2ccccc12`, the figure is 90.6%; as for `Clc1cc(Cl)cc(-c2cnc3nonc3n2)c1`, 10.9%; as for `C=C(C)[C@@H]1CC[C@]2(N=C=O)CC[C@]3(C)[C@H](CC[C@@H]4[C@@]5(C)Cc6c([nH]c7ccccc67)C(C)(C)[C@@H]5CC[C@]43C)[C@@H]12`, 46.2%.
The same measure for `C=C1C(=O)O[C@H]2[C@H]1CC/C(COC(=O)NCc1ccc(Cn3c(=O)sn(-c4ccccc4)c3=O)cc1)=C\CC[C@@]1(C)O[C@@H]21`: -25.2% (active); for `C=C1C(=O)O[C@H]2[C@H]1CC/C(C(=O)NCCCCCNC(=O)/C1=C/CC[C@@]3(C)O[C@H]3[C@H]3OC(=O)C(=C)[C@@H]3CC1)=C\CC[C@@]1(C)O[C@@H]21`: 89.4%; for `CCCCCCCCN(CCCCCCCC)CC(O)c1cc(-c2ccccc2)nc2ccc(OC)cc12` (stereo not given): -28.4% (active).
As for `CCN1CCN(c2cc(C(=O)Nc3cccc(Nc4ccc5c(OC)cccc5n4)c3)cc(C(F)(F)F)c2)CC1`, the growth is 62.6%.
As for `COc1cccc2c1C(=O)c1c(O)c3c(c(O)c1C2=O)C[C@@](O)(C(=O)CO)C[C@@H]3OC1C[C@H](N)[C@H](O)[C@H](C)O1` (stereo not given in full), the figure is -26.7% (active).
As for `COc1cc(-c2nn(-c3ccc(NC(=O)c4cc(Cl)cc(Cl)c4)cc3)cc2-c2ccncc2)ccc1Cl`, the figure is 41%; as for `N#C/C(=C\c1ccc2c(c1)OCO2)c1ccccc1`, 62%.
The same measure for `N#Cc1ncc(-c2ccc(C(F)(F)F)cc2)c(NCc2cc(C(F)(F)F)cc(C(F)(F)F)c2)n1`: -0.911% (active); for `O=C1c2ccccc2C(=O)c2c(N=Nc3[nH]c(=S)[nH]c3O)cccc21`: -32.1% (active).
Turning to `O=C1/C(=C/c2ccc(O)cc2)COc2ccc(O)c(O)c21`, the growth is -19.3% (active).
The same measure for `COc1cc(-c2n/c(=C\c3c(O)[nH]c4ccc(Cl)cc34)cc3c2=Nc2ccccc2-3)cc(OC)c1OC`: 48.3%; for `COc1ccc(CNCCN2C(=O)c3ccc4c5c(ccc(c35)C2=O)C(=O)N(CCNCc2ccc(OC)cc2)C4=O)cc1`: -63.4% (active).
As for `COC(=O)[C@H]1Cc2c([nH]c3ccccc23)[C@@H](c2cccs2)N1`, the figure is 99.7%; as for `CC(=O)c1ccccc1NC(=O)C(C)(c1ccccc1)c1ccccc1`, 94.3%; as for `Cc1cc(O)cc(-c2c(-c3ccnc(-c4cccnc4)c3)cnn2C)c1`, 46%.
The same measure for `COc1cccc(N2CCN(CC(=O)N3CCN(c4nnc(-c5ccc(Cl)cc5)c(-c5ccc(Cl)cc5)n4)CC3)CC2)c1`: 20.6%; for `CC1CCN(CCCCCOc2ccc3oc4ccccc4c(=O)c3c2)CC1`: 44.6%.
Turning to `COc1ccccc1NC(=O)c1ccc(/C=C/C(=O)c2nccn2C)cc1`, the growth was -9.45% (active).
The same measure for `CC(C)CSc1nc(-c2ccc(F)cc2)c(C#N)c(N2CCCCC2)n1`: 101%; for `CCOC(=O)c1ccc(C(=N)N)cc1`: 103%; for `O=C(c1nnc(Nc2ccccc2Br)o1)c1c[nH]c2ccccc12`: 103%.
As for `CN(C)C(=O)c1cc2cnc(Nc3ccc(-c4csc5c(=S)cc(N6CCOCC6)oc45)cc3)nc2n1C1CCCC1`, the figure is -30.6% (active).
Regarding `CC(C)(C)n1cc(-c2ccnc(NCCCNS(=O)(=O)c3ccc(C(F)(F)F)cc3)c2)c(-c2cccc(O)c2)n1`, the growth was -24.5% (active).
As for `O=c1c2cccc3c(N4CCCC4)ccc(c32)c2nc3ccccc3n12`, the figure is 72%.
Consider `CC1(C)CC[C@]23CC[C@]4(C)[C@H](CC[C@@H]5[C@@]6(C)CCNCC(C)(C)[C@@H]6CC[C@]54C)[C@H]2[C@H]1OC3`, for which the growth is 23.6%.
The same measure for `COc1cnc2c(c1)C(=O)c1c-2n(CCCN2CCC(O)CC2)c(=O)c2cc(F)ccc12`: -8.3% (active); for `Clc1ccc2c(c1)N(c1ncnc3ccc(-c4cnc5[nH]ccc5c4)cc13)CC2`: 16.3%.

Values taken from PubChem BioAssay (NCI).
